Source: PubChem BioAssay (NCATS)
Records with an inconclusive call do not appear. Where a call stands in place of a potency, no number is given. Calls of active or inactive are those of the source. Calls follow the shape of the dose curve; as a rule, active = well fitted curve in the direction sought with a large enough effect; inconclusive = small, poorly fitted or top-dose-only effect, or another doubt; inactive = no such curve, though single readings can be large; an effect the other way counts as inactive or inconclusive.

Legend:
[1] = target: Voltage-gated inwardly rectifying potassium channel KCNH2 (Homo sapiens) (UniProt Q12809); assay: qHTS Assay for Small Molecule Inhibitors of the Human hERG Channel Activity (AID 588834); conditions: U2OS BacMam hERG, FluxOR thallium flux fluorescence; series mostly up to 46.1 µM;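 also: top concentration of the series differs between compounds; lower thallium flux fluorescence means stronger hERG block; nearly all actives have a fitted effect of over 50% in size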
Sequence of Voltage-gated inwardly rectifying potassium channel KCNH2 (Homo sapiens) (Q12809 whole entry, looked up): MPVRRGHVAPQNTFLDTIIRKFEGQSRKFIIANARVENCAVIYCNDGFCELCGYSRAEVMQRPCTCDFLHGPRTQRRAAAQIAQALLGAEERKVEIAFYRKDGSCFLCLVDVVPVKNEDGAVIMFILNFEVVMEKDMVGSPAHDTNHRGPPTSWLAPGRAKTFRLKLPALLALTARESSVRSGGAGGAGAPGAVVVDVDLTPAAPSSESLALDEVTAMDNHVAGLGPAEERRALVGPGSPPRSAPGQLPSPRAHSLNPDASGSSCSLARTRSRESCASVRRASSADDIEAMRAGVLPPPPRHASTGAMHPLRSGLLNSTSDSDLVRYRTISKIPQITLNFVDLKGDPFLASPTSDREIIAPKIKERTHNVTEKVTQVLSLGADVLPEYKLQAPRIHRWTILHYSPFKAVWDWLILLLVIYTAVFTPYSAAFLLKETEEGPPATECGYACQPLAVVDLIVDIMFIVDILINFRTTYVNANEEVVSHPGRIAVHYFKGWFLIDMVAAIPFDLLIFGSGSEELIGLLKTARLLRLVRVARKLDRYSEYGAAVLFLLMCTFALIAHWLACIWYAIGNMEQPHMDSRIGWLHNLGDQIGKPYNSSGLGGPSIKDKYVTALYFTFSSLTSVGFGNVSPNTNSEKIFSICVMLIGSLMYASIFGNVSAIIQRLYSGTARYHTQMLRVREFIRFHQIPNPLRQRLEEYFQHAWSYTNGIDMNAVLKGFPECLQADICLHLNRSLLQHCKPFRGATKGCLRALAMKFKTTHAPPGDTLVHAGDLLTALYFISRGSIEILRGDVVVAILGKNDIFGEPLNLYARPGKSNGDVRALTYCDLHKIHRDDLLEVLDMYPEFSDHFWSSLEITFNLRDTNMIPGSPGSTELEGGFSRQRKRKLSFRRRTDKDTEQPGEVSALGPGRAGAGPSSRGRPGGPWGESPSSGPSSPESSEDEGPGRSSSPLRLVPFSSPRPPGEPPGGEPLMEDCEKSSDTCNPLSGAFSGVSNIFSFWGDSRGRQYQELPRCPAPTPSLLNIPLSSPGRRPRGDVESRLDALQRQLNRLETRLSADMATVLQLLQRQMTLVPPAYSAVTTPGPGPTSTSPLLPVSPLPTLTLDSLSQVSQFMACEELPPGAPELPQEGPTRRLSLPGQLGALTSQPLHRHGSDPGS
Procedure, shortened: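 Blockade is seen as reduced FluxOR thallium-flux fluorescence in U2OS cells expressing hERG from a BacMam construct, in Opti-MEM with 2% FCS. Concentration-response data fitted to the Hill equation for AC50.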

[2] = target: Luciferin 4-monooxygenase (Photinus pyralis) (UniProt P08659); assay: Biochemical firefly luciferase enzyme assay for NPC (AID 624030); also: nearly all actives have a fitted effect of over 70% in size; also: potency is read from the fitted curve at half-maximal effect; conditions: purified P. pyralis luciferase, luminescence, 5 min; series mostly up to 58.6 µM
Sequence of Luciferin 4-monooxygenase (Photinus pyralis) (P08659 whole entry, looked up): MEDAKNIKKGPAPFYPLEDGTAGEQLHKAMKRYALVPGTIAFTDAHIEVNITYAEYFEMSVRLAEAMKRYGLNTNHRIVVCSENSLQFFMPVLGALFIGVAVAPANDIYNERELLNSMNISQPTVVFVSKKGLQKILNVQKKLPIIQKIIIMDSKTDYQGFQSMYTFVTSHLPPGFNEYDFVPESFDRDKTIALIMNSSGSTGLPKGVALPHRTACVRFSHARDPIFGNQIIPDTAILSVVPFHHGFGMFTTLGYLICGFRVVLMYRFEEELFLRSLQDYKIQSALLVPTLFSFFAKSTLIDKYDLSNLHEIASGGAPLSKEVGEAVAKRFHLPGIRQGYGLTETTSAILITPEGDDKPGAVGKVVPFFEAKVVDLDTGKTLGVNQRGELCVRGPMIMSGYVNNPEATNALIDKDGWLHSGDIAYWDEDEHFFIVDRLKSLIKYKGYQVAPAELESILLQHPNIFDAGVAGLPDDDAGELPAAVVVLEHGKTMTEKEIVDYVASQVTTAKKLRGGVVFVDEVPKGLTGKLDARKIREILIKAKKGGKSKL
Procedure, shortened: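 Counter-screen for direct inhibition of the luciferase enzyme by approved-drug library compounds, run at 10 nM enzyme in 50 mM Tris acetate (final). Luminescence was read within 5 min of enzyme-buffer addition and normalized to PTC124 versus DMSO (0%).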

[3] = S16 Schwann cell viability assay (CellTiter-Glo assay) (AID 624031); conditions: S16 rat Schwann cells viability, 24 h; series mostly up to 57.5 µM;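 also: native untransfected S16 rat Schwann cells; nearly all actives have a fitted effect of over 70% in size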
Procedure, shortened: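 Counter-screen for cytotoxicity: parental S16 rat Schwann cells lacking the PMP22 reporters, treated 24 h with compound, viability from cellular ATP by CellTiter-Glo luminescence, normalized to DMSO (0%) and no-cell wells.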

COc1ccc(/C=C/C(=O)Nc2ccccc2C(=O)O)cc1OC
Potency [1]: inactive
Potency [2]: 0.181 µM (active)
Potency [3]: inactive

CC(=O)O[C@H]1C[C@@]2(C)[C@@H](C[C@@H](O)[C@H]3[C@@]4(C)CC[C@@H](O)[C@@H](C)[C@@H]4CC[C@@]32C)/C1=C(\CCC=C(C)C)C(=O)O
Potency [1]: inactive

Cc1ccc(O)c(-n2nc3ccccc3n2)c1
Potency [1]: inactive
Potency [2]: 2.87 µM (active)
Potency [3]: inactive

C=CCN1C(=O)C(CC(C)C)NC1=S (configuration not stated)
Potency [1]: inactive
Potency [2]: inactive
Potency [3]: inactive

CC1(C)S[C@@H]2[C@H](NC(=O)[C@H](NC(=O)N3CCN(S(C)(=O)=O)C3=O)c3ccccc3)C(=O)N2[C@H]1C(=O)O
Potency [1]: inactive
Potency [2]: inactive
Potency [3]: inactive

CC(C)Cc1ccc([C@H](C)C(=O)O)cc1
Potency [1]: inactive
Potency [2]: inactive

Clc1ccccc1-c1nc(-c2ccncc2)no1
Potency [1]: inactive
Potency [2]: 3.61 µM (active)
Potency [3]: inactive

Nc1c(CC(=O)O)cccc1C(=O)c1ccc(Br)cc1
Potency [1]: inactive
Potency [3]: inactive

O=C(O)[C@H](CC(=O)N1C[C@H]2CCCC[C@H]2C1)Cc1ccccc1
Potency [1]: inactive
Potency [2]: inactive
Potency [3]: inactive

CC1(C)[C@@H](O)CC[C@]2(C)[C@H]3C(=O)C=C4[C@@H]5C[C@@](C)(C(=O)O)CC[C@]5(C)CC[C@@]4(C)[C@]3(C)CC[C@@H]12
Potency [2]: inactive
Potency [3]: inactive

CC(C(=O)O)c1ccc2c(c1)[nH]c1ccc(Cl)cc12 (configuration not stated)
Potency [1]: inactive
Potency [3]: inactive

CCCCCCOc1ccccc1C(N)=O
Potency [1]: inactive
Potency [2]: inactive
Potency [3]: inactive

O=C(/C=C/c1ccccc1)NCCO
Potency [3]: inactive

COC(=O)C1=C(C)NC(C)=C(C(=O)OCC(C)=O)C1c1ccccc1[N+](=O)[O-] (configuration not stated)
Potency [2]: inactive
